Residue numbers refer to the chain shown, from its start. Over roughly 16,000 sequences, “ka relative to ugcaugu” has its median near 0.096; the highest 2% begin near 0.35. This is one part of a sample in which the highest values are shown more often than they occur.
T1: RBFOX1 RRM RbFoxmut (Fox-RRM*) (Homo sapiens, UniProt Q9NWB1 109-208, R118D;E147R;N151S;E152T)
T1 sequence: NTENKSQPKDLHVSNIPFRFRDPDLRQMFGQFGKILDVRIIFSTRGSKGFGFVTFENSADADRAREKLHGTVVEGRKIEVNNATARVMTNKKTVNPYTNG

B1: GAACUCU (DNA:RNA)
RNA: GGGAGACCGGAAUUCAGAUUGUCCGAACUCUUUAAAUCCCGUCGUAGCCACCA
DNA 1: CAATCTGAATTCCGGTCTCCC
DNA 2: TGGTGGCTACGACGGGATT
B2: CGGUAAG (DNA:RNA)
RNA: GGGAGACCGGAAUUCAGAUUGUCCCGGUAAGUUAAAUCCCGUCGUAGCCACCA
DNA 1: CAATCTGAATTCCGGTCTCCC
DNA 2: TGGTGGCTACGACGGGATT
B3: CCGGUCA (DNA:RNA)
RNA: B2 RNA with G26C, U28G, A29U, A30C, G31A
DNA 1: CAATCTGAATTCCGGTCTCCC
DNA 2: TGGTGGCTACGACGGGATT
B4: UGCGACA (DNA:RNA)
RNA: B2 RNA with C25U, G27C, U28G, A30C, G31A
DNA 1: CAATCTGAATTCCGGTCTCCC
DNA 2: TGGTGGCTACGACGGGATT
B5: UGGCUGU (DNA:RNA)
RNA: B1 RNA with G25U, A26G, A27G, C30G
DNA 1: CAATCTGAATTCCGGTCTCCC
DNA 2: TGGTGGCTACGACGGGATT
B6: UGGGGGC (DNA:RNA)
RNA: B2 RNA with C25U, U28G, A29G, A30G, G31C
DNA 1: CAATCTGAATTCCGGTCTCCC
DNA 2: TGGTGGCTACGACGGGATT
B7: CUGGCUG (DNA:RNA)
RNA: B2 RNA with G26U, U28G, A29C, A30U
DNA 1: CAATCTGAATTCCGGTCTCCC
DNA 2: TGGTGGCTACGACGGGATT
B8: CUGUGGC (DNA:RNA)
RNA: B2 RNA with G26U, A29G, A30G, G31C
DNA 1: CAATCTGAATTCCGGTCTCCC
DNA 2: TGGTGGCTACGACGGGATT
B9: UGGGCUG (DNA:RNA)
RNA: B2 RNA with C25U, U28G, A29C, A30U
DNA 1: CAATCTGAATTCCGGTCTCCC
DNA 2: TGGTGGCTACGACGGGATT
B10: UGGGCUC (DNA:RNA)
RNA: B2 RNA with C25U, U28G, A29C, A30U, G31C
DNA 1: CAATCTGAATTCCGGTCTCCC
DNA 2: TGGTGGCTACGACGGGATT
B11: GGUGCCG (DNA:RNA)
RNA: B2 RNA with C25G, G27U, U28G, A29C, A30C
DNA 1: CAATCTGAATTCCGGTCTCCC
DNA 2: TGGTGGCTACGACGGGATT
B12: CCCAUAA (DNA:RNA)
RNA: B2 RNA with G26C, G27C, U28A, A29U, G31A
DNA 1: CAATCTGAATTCCGGTCTCCC
DNA 2: TGGTGGCTACGACGGGATT
B13: CGUUUAU (DNA:RNA)
RNA: B2 RNA with G27U, A29U, G31U
DNA 1: CAATCTGAATTCCGGTCTCCC
DNA 2: TGGTGGCTACGACGGGATT
B14: GCAUGUG (DNA:RNA)
RNA: B2 RNA with C25G, G26C, G27A, A29G, A30U
DNA 1: CAATCTGAATTCCGGTCTCCC
DNA 2: TGGTGGCTACGACGGGATT
B15: GCGCAUA (DNA:RNA)
RNA: B2 RNA with C25G, G26C, U28C, A30U, G31A
DNA 1: CAATCTGAATTCCGGTCTCCC
DNA 2: TGGTGGCTACGACGGGATT
B16: GCACAUG (DNA:RNA)
RNA: B1 RNA with A26C, U29A, C30U, U31G
DNA 1: CAATCTGAATTCCGGTCTCCC
DNA 2: TGGTGGCTACGACGGGATT
B17: GCGCAUG (DNA:RNA)
RNA: B2 RNA with C25G, G26C, U28C, A30U
DNA 1: CAATCTGAATTCCGGTCTCCC
DNA 2: TGGTGGCTACGACGGGATT
B18: GCAUGUC (DNA:RNA)
RNA: B1 RNA with A26C, C28U, U29G, C30U, U31C
DNA 1: CAATCTGAATTCCGGTCTCCC
DNA 2: TGGTGGCTACGACGGGATT
B19: GUCCGUC (DNA:RNA)
RNA: B1 RNA with A26U, A27C, U29G, C30U, U31C
DNA 1: CAATCTGAATTCCGGTCTCCC
DNA 2: TGGTGGCTACGACGGGATT
B20: GCAUAUG (DNA:RNA)
RNA: B2 RNA with C25G, G26C, G27A, A30U
DNA 1: CAATCTGAATTCCGGTCTCCC
DNA 2: TGGTGGCTACGACGGGATT
B21: GCGCGCA (DNA:RNA)
RNA: B1 RNA with A26C, A27G, U29G, U31A
DNA 1: CAATCTGAATTCCGGTCTCCC
DNA 2: TGGTGGCTACGACGGGATT
B22: GCAGAUG (DNA:RNA)
RNA: B2 RNA with C25G, G26C, G27A, U28G, A30U
DNA 1: CAATCTGAATTCCGGTCTCCC
DNA 2: TGGTGGCTACGACGGGATT

Each binder was assayed against T1, RBFOX1 RRM RbFoxmut (Fox-RRM*) (assay: EMSA; HiTS-Eq, 1 nM pool, 10 min; buffer printed only for the single-RNA assays: 10 mM Tris pH 7.5, 150 mM NaCl, 3.4 mM EDTA, 0.001% NP-40, 30 C). Conditions: tags: His6 N-terminal (pET28a); label: 5' 32P.
How it was run: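 A pool of RNA with 7 randomized nucleotides, 5′-radiolabelled and with DNA-annealed flanks, was equilibrated at 1 nM for 10 min in 50 µL with purified RbFox RRM, wild type or mutant, across increasing protein concentrations. Free RNA was separated by 8% native PAGE, excised, reverse-transcribed, barcoded by PCR and sequenced. Relative association constants were obtained from read-count changes of each RNA species versus the control reaction and normalised to the cognate motif.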

Binder | binding signal
B1 | 0.053 KA relative to UGCAUGU
B2 | 0.0872 KA relative to UGCAUGU
B3 | 0.0703 KA relative to UGCAUGU
B4 | 0.0626 KA relative to UGCAUGU
B5 | 0.299 KA relative to UGCAUGU
B6 | 0.0983 KA relative to UGCAUGU
B7 | 0.431 KA relative to UGCAUGU
B8 | 0.102 KA relative to UGCAUGU
B9 | 0.462 KA relative to UGCAUGU
B10 | 0.115 KA relative to UGCAUGU
B11 | 0.128 KA relative to UGCAUGU
B12 | 0.0954 KA relative to UGCAUGU
B13 | 0.147 KA relative to UGCAUGU
B14 | 0.954 KA relative to UGCAUGU
B15 | 0.152 KA relative to UGCAUGU
B16 | 0.128 KA relative to UGCAUGU
B17 | 1.33 KA relative to UGCAUGU
B18 | 0.492 KA relative to UGCAUGU
B19 | 0.0864 KA relative to UGCAUGU
B20 | 0.197 KA relative to UGCAUGU
B21 | 0.13 KA relative to UGCAUGU
B22 | 0.142 KA relative to UGCAUGU

Reference: PMC9911399, “Two distinct binding modes provide the RNA-binding protein RbFox with extraordinary sequence specificity”
